Test results reported in PubChem BioAssay (Tox21).
Unmarked numbers belong to inactive results. Inconclusive results are not listed. Where a call stands in place of a potency, no number is given. Calls of active or inactive are those of the source. Unless noted, calls follow the shape of the dose curve; as a rule, active = well fitted curve in the direction sought with a large enough effect in the repeat runs; inconclusive = weak or mixed curves; inactive = no such curve, though single readings can be large; an effect the other way counts as inactive or inconclusive.

Assays:
[1] = qHTS assay to identify small molecule antagonists of the constitutive androstane receptor (CAR) signaling pathway - cell viability counter screen (AID 1224837); also: nearly all actives have a fitted effect of over 45% in size; also: potency is read from the fitted curve at half-maximal effect
Outline: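 To flag cytotoxic false antagonists, HepG2 hCAR/CYP2B6-2.2kb cells were treated 23 hr with 15-concentration compound series and 50 nM CITCO at 37 C/5% CO2; CellTiter-Fluor fluorescence was the measured end point.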

[2] = target: Nuclear receptor subfamily 1 group I member 3 (Homo sapiens) (UniProt Q14994); assay: qHTS assay to identify small molecule agonists of the constitutive androstane receptor (CAR) signaling pathway (AID 1224839);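 also: HepG2 cells stably carrying human CAR and a CYP2B6 luciferase reporter; nearly all actives have a fitted effect of over 15% in size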
Chain of Nuclear receptor subfamily 1 group I member 3 (Homo sapiens) (Q14994 whole entry, looked up): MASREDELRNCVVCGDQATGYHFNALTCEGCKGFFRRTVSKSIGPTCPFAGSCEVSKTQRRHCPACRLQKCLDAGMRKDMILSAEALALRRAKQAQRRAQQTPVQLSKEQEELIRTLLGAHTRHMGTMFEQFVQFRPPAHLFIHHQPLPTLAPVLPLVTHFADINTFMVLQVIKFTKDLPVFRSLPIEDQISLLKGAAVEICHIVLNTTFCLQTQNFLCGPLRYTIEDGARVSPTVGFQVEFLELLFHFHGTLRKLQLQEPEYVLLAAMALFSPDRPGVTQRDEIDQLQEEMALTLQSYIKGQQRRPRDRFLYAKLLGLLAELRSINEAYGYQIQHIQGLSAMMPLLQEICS
Outline: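 In this screen, CAR-driven CYP2B6 promoter activity is measured by luminescence in HepG2-CYP2B6-hCAR cells after 24 h with test compounds and 0.75 uM PK11195 (final concentration).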

[3] = qHTS assay to identify small molecule antagonists of the estrogen related receptor signaling pathway with the pleiotropic PPARgamma coactivator (PGC) from Tox21 10K library - cell viability counter screen (AID 1224840; active = well fitted cell-killing curve with a large enough effect in the repeat runs, not every such curve was filed as active; also: nearly all actives have a fitted effect of over 40% in size; also: potency is read from the fitted curve at half-maximal effect)
Outline: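 Seeded PGC/ERR cells (2,000/well, 6 h, 37 C/5% CO2) get compound by pin tool; 17.5 h incubation at 37 C; CellTiter-Fluor added, 30 min, fluorescence measured.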

[4] = target: Thyrotropin receptor (Homo sapiens) (UniProt P16473); assay: qHTS assay to identify small molecule agonists of the thyroid stimulating hormone receptor (TSHR) signaling pathway (AID 1224843; calls by dose curve; also: nearly all actives have a fitted effect of over 45% in size; also: potency is read from the fitted curve at half-maximal effect)
Chain of Thyrotropin receptor (Homo sapiens) (P16473 whole entry, looked up): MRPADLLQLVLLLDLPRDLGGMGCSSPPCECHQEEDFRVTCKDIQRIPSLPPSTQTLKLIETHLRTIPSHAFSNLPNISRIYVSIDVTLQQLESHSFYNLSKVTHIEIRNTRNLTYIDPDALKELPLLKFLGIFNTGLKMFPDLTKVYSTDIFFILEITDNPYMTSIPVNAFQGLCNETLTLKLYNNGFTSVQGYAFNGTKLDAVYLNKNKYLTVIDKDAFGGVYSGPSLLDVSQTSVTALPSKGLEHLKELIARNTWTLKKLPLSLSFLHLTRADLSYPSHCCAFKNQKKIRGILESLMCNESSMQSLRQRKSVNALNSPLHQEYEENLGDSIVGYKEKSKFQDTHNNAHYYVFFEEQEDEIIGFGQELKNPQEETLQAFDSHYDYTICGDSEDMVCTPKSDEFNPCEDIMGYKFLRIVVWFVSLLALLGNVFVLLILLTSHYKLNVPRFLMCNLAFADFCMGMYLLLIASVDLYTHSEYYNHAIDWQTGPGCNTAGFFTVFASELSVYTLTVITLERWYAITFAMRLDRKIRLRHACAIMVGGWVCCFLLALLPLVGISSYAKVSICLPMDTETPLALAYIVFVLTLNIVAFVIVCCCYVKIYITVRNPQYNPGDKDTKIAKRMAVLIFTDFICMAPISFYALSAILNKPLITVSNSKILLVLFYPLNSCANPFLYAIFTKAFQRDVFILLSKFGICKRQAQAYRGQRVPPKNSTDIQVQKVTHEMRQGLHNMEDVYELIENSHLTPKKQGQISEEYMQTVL
Outline: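 HEK293/TSHR, 800 cells/well; cpd 30 min RT; add cAMP-d2 + anti-cAMP-cryptate, 1 h RT; fluorescence read on plate reader. 15-pt titration, n=3.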

[5] = qHTS assay to identify small molecule agonists of the hypoxia (HIF-1) signaling pathway - cell viability counter screen (AID 1224844; calls by dose curve; also: nearly all actives have a fitted effect of over 50% in size; also: potency is read from the fitted curve at half-maximal effect)
Outline: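 HRE-bla ME-180; 0.5% dFBS; cpd 17 h, 37C, 5% CO2; CellTiter-Glo lum., 30 min RT, post-FRET read, same wells.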

[6] = qHTS assay to identify small molecule agonists of the hypoxia (HIF-1) signaling pathway (AID 1224846; active = well fitted activation curve with a large enough effect in the signal ratio in the repeat runs, not every such curve was filed as active; the % refers to the signal ratio)
Outline: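 Reporter induction in HRE-bla ME-180 cells is taken as agonism: cells sit 5 hrs after plating, receive compounds or DMSO only, incubate 17 hrs at 37C under 5% CO2, and are loaded with CCF4-AM for beta-lactamase FRET measurement.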

[7] = qHTS assay to identify small molecule agonists of H2AX - cell viability counter screen (AID 1224847; calls by dose curve; also: nearly all actives have a fitted effect of over 30% in size; also: potency is read from the fitted curve at half-maximal effect)
Outline: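 Read-out: CellTiter-Glo luminescence, 30 min RT. Cells: wild-type CHO-K1, 1000/well, 10% FBS, plated overnight at 37C. Treatment: 15 concentrations, 3 hr, 37C, 0.76% DMSO.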

[8] = qHTS RealTime-Glo MT Cell Viability Assay in HepG2 cells - 24 hour (AID 1224867); also: nearly all actives have a fitted effect of over 50% in size; also: potency is read from the fitted curve at half-maximal effect
Outline: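 Cell number in HepG2 cultures estimated from NanoLuc luminescence generated by metabolic reduction of a prosubstrate by living cells. The homogeneous, nonlytic format allowed repeated reads at 0, 8, 16, 24, 32 and 40 h of compound exposure.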

[9] = A CellTox Green Cytotoxicity Assay to monitor cytotoxicity in HEK293 cells - 0 hour (AID 1224869); also: nearly all actives have a fitted effect of over 50% in size
Outline: (§1)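 Tox21 screen in HEK293: membrane-impermeant cyanine dye fluoresces on binding dead-cell DNA; compound pinned 5 h post-seeding, plates held at 37 C, signal read repeatedly through 40 h.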

[10] = qHTS RealTime-Glo MT Cell Viability Assay in HepG2 cells - 40 hour (AID 1224870); also: nearly all actives have a fitted effect of over 50% in size; also: potency is read from the fitted curve at half-maximal effect
Outline: (§2)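 HepG2 cells (600/well) mixed with RealTime-Glo MT reagent, settled 5 h at 37 C/5% CO2 before compound addition. Nonlytic NanoLuc luminescence from viable-cell prosubstrate reduction read repeatedly during 40 h treatment at 37 C.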

[11] = qHTS RealTime-Glo MT Cell Viability Assay in HEK293 cells - 16 hour (AID 1224872); also: nearly all actives have a fitted effect of over 50% in size; also: potency is read from the fitted curve at half-maximal effect
Outline: (§3)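 Homogeneous bioluminescent viability format in HEK293 cells (600 cells/well). Following 5 h at 37 C/5% CO2, 23 nL compound was pintooled; the signal was measured repeatedly during 40 h incubation.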

[12] = qHTS RealTime-Glo MT Cell Viability Assay in HepG2 cells - 8 hour (AID 1224873); also: nearly all actives have a fitted effect of over 55% in size; also: potency is read from the fitted curve at half-maximal effect
Outline: as §2

[13] = A CellTox Green Cytotoxicity Assay to monitor cytotoxicity in HEK293 cells - 40 hour (AID 1224871); also: nearly all actives have a fitted effect of over 45% in size; also: potency is read from the fitted curve at half-maximal effect
Outline: as §1

[14] = qHTS assay to identify small molecule antagonists of the estrogen related receptor signaling pathway with the pleiotropic PPARgamma coactivator (PGC) from Tox21 10K library (AID 1224841; call rule not given here; also: potency is read from the fitted curve at half-maximal effect)
Outline: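 Test chemicals dissolved in DMSO were applied to pre-incubated (6 h) PGC/ERR cells at 2,000 cells/well for an 18 h, 37 C treatment; reporter luminescence was then read using One-Glo.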

[15] = qHTS assay to identify small molecule agonists of the estrogen related receptor signaling pathway with the pleiotropic PPARgamma coactivator (PGC) from Tox21 10K library (AID 1224842); also: nearly all actives have a fitted effect of over 15% in size
Outline: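 PGC/ERR reporter cell line, 2,000 cells per well, incubated 6 h at 37 C before 23 nL compound in DMSO was added. After 18 h at 37 C, One-Glo luminescence read following 30 min at room temperature.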

[16] = target: Nuclear receptor subfamily 1 group I member 3 (Homo sapiens) (UniProt Q14994); assay: qHTS assay to identify small molecule antagonists of the constitutive androstane receptor (CAR) signaling pathway (AID 1224838);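 also: HepG2 cells stably expressing hCAR with CYP2B6 luciferase reporter stimulated by CITCO; nearly all actives have a fitted effect of over 40% in size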
Outline: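 Human hepatoma HepG2 cells expressing hCAR and a CYP2B6 promoter (2.2 kb) luciferase construct; compound titration (15 points) with 50 nM CITCO final, 24 h at 37 C/5% CO2; luminescence via ONE-Glo after 30 min at room temperature.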

[17] = qHTS assay to identify small molecule antagonists of the estrogen related receptor (ERR) signaling pathway from Tox21 library (AID 1224848); also: nearly all actives have a fitted effect of over 50% in size; also: potency is read from the fitted curve at half-maximal effect
Outline: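 Compounds dissolved in DMSO are pin-transferred onto ERR reporter cells (2,000 per well) that have settled for 6 h at 37 C. Plates then incubate 18 h at 37 C before ONE-Glo luciferase reagent and a luminescence read 30 min later.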

[18] = qHTS assay to identify small molecule agonists of the estrogen related receptor (ERR) signaling pathway from Tox21 library (AID 1224849; calls by dose curve; also: nearly all actives have a fitted effect of over 15% in size); conditions: ERR reporter cell line, ONE-Glo luciferase, 18 h; at 92.4 µM (top of the series) unless noted
Outline: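 Tox21 compounds tested for ERR agonism in an NTP reporter cell line: 18 h treatment at 37 C, then ONE-Glo luminescence.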

[19] = qHTS RealTime-Glo MT Cell Viability Assay in HEK293 cells - 32 hour (AID 1224868); also: nearly all actives have a fitted effect of over 50% in size; also: potency is read from the fitted curve at half-maximal effect
Outline: as §3

[20] = qHTS assay to identify small molecule agonists of H2AX (AID 1224845; active = well fitted activation curve with a large enough effect in the signal ratio in the repeat runs, not every such curve was filed as active; the % refers to the signal ratio; also: potency is read from the fitted curve at half-maximal effect)
Outline: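 Wild-type CHO-K1 cells, plated overnight, exposed 3hr at 37C to 15 concentrations (0.76% DMSO final). Lysed, then HTRF anti-pH2AX (S139) cryptate and anti-H2AX-d2 antibodies, 24 hr room temperature; 665/620 nm emission read.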

| Compound | Potency [1] | Potency [2] | Potency [3] | Potency [4] | Potency [5] | outcome [6] | Potency [7] | Potency [8] | Potency [9] | Potency [10] | Potency [11] | Potency [12] | Potency [13] | Potency [14] | Potency [15] | Potency [16] | Potency [17] | activity change, positive = activation [18] [%] | Potency [19] | Potency [20] |
| --- | --- | --- | --- | --- | --- | --- | --- | --- | --- | --- | --- | --- | --- | --- | --- | --- | --- | --- | --- | --- |
| CCN(CC)CCCN(c1ccccc1)C1Cc2ccccc2C1 | inactive | inactive | inactive | inactive | 23.9 µM (active) | inactive | inactive | inactive | inactive | inactive | inactive | inactive |  |  |  |  |  |  |  |  |
| CCCSS/C(CCO)=C(\C)N(C=O)Cc1cnc(C)nc1N | inactive | inactive | inactive | inactive | inactive | inactive |  |  | inactive |  |  | inactive | inactive |  |  |  |  |  |  |  |
| CC(C)(C)CC(C)(C)c1ccccc1O | inactive | inactive | inactive | 13.8 µM (active) |  |  | 90.3 µM (active) | inactive | inactive | inactive |  | inactive | 39.1 µM (active) | inactive | inactive |  |  |  |  |  |
| C/C=C/C=N/NC(=O)c1ccncc1 | inactive | inactive | inactive | inactive |  |  | inactive | inactive |  | inactive | inactive |  |  |  |  |  |  |  |  |  |
| C[C@@H]1CC[C@H]2C(C)(C)[C@H]3C[C@@]12CC[C@@]3(C)O | inactive |  | inactive | 54.4 µM (active) | inactive | inactive |  | inactive |  | inactive |  | inactive | 38.8 µM (active) | 54.4 µM (active) | inactive | inactive | inactive | -6.53 | inactive |  |
| Cc1c(C(=O)O)cccc1[N+](=O)[O-] | inactive | inactive | inactive | inactive |  | inactive | inactive | inactive | inactive | inactive |  | inactive | inactive |  |  |  |  |  | inactive |  |
| CCO[Si](C)(C)OCC | inactive | inactive |  | inactive | inactive | inactive |  | inactive | inactive |  |  | inactive | inactive | 24.3 µM (active) | inactive |  | inactive | -0.643 |  | inactive |
| CCCCCCCCCCOCC(O)CN (stereo not given) | 29.8 µM (active) | inactive |  | 21.1 µM (active) | inactive | inactive | 55.2 µM (active) | 15.1 µM (active) | inactive | 15.1 µM (active) | 23.9 µM (active) |  | 26.8 µM (active) |  | inactive |  |  |  | 23.9 µM (active) |  |
| O=C(NO)c1ccccc1 | inactive |  | inactive |  |  |  |  | inactive | inactive | inactive |  | inactive |  | 18.4 µM (active) | inactive |  | 23.2 µM (active) |  |  |  |
| CNC(=S)NN | 17.2 µM (active) |  | 13.7 µM (active) | inactive |  |  | inactive | inactive | inactive |  |  |  |  | 9.69 µM (active) | inactive |  | 13.7 µM (active) | -71.8 |  | 89.8 µM (active) |
| CCCCCCCCCCc1ccccc1 | inactive |  | inactive |  | inactive | inactive | inactive | inactive | inactive | inactive | inactive | inactive | inactive | inactive | inactive |  | inactive |  |  | inactive |
| COC(=O)CC(C)CCC=C(C)C (stereo not given) | inactive |  | inactive |  | inactive | inactive | inactive | inactive | inactive | inactive | inactive | inactive |  |  | inactive |  | inactive | 1.82 |  |  |
| CC1=CP(=O)(c2ccccc2)CC1 (stereo not given) | inactive |  | inactive | inactive | inactive | inactive | inactive | inactive |  | inactive |  | inactive | inactive | inactive | inactive |  | inactive | -5.03 | inactive | inactive |
| N#CSCSc1nc2ccccc2s1 | 27.3 µM (active) | inactive | 61.1 µM (active) |  | 6.92 µM (active) |  |  | 38.9 µM (active) | inactive |  | 15.5 µM (active) | 49 µM (active) | 11 µM (active) |  |  |  |  |  | 19.5 µM (active) |  |
| CCCCCCCCCCCCCCCC | inactive |  | inactive | inactive | inactive | inactive | inactive | inactive |  | inactive | inactive | inactive | inactive | inactive | inactive |  | inactive | 3.33 | inactive |  |
| CC(COC(=O)c1ccccc1)OC(=O)c1ccccc1 (stereo not given) | inactive | inactive |  | inactive | inactive | inactive | inactive | inactive | inactive | inactive | inactive | inactive | inactive | inactive | inactive |  | inactive | 6.72 | inactive | inactive |
| O=S(=O)(O)CCCN1CCOCC1 | inactive |  | inactive | inactive | inactive | inactive | inactive | inactive | inactive | inactive | inactive |  | inactive | inactive | inactive |  | inactive | -0.481 | inactive | inactive |
